This note sets out measurements from PubChem BioAssay (NCI).

Test systems include K-562 leukemia; MDA-MB-231 breast; RXF 393 renal; SF-268 CNS; SF-295 CNS; SF-539 CNS; UACC-257 melanoma; M14 melanoma; HCT-15 colon; HT29 colon; SNB-75 CNS; SNB-19 CNS; U251 CNS; PC-3 prostate; SK-MEL-5 melanoma; UACC-62 melanoma; LOX IMVI melanoma; SK-MEL-28 melanoma; SK-MEL-2 melanoma.
Experiment in all cases: NCI-60 one-dose screen, 48 h (100 = growth as untreated, 0 = no growth, -100 = all killed)
Holding throughout (conditions): 10 µM

About 83,000 compounds went through this panel and 20% of them were active in at least one assay; those are over-represented in the sample as a whole.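 Percent growth is the endpoint: 0 to 100 indicates growth inhibition (40 means 60% inhibition), 0 means no net growth, and negative values indicate cell death.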 Values without a mark were called inactive. Calls of active or inactive are those of the source. The calls were made as follows: active = growth percent below 10; inactive = the rest.

Regarding `Cc1nc2oc3ccccc3c(=O)c2cc1C(=O)NCc1ccccc1`, the growth is 13.1% in the assay with K-562 leukemia; 87.9% in the assay on MDA-MB-231 breast; 113% in the assay with RXF 393 renal; 83% in the assay on SF-268 CNS; 43.2% with SF-295 CNS; 93.4% in the assay on SF-539 CNS. The growth with UACC-257 melanoma was 68.1%; with M14 melanoma it was 45.9%; with HCT-15 colon, 70.2%; in the assay with HT29 colon, 94.1%; in the assay on SNB-75 CNS, 80.9%; in the assay on SNB-19 CNS, 84.9%. Moreover, the growth with U251 CNS is 64.7%; in the assay on PC-3 prostate, 90.9%; in the assay on SK-MEL-5 melanoma it was 81%; in the assay on UACC-62 melanoma, 31.1%; in the assay on LOX IMVI melanoma, 55.9%; in the assay with SK-MEL-28 melanoma it was 78.5%. The growth in the assay on SK-MEL-2 melanoma was 9.34% (active).

In the case of `O=[N+]([O-])c1cccc(N=Cc2ccc3c(c2)OCO3)c1`, the growth in the assay on K-562 leukemia was 100%; with MDA-MB-231 breast, 130%; in the assay with RXF 393 renal, 118%; with SF-268 CNS, 114%; in the assay with SF-295 CNS, 102%; with SF-539 CNS, 115%. The growth in the assay on UACC-257 melanoma is 102%; in the assay with M14 melanoma, 97.7%; with HCT-15 colon, 122%; in the assay on HT29 colon it was 105%; in the assay on SNB-75 CNS it was 96.7%; with SNB-19 CNS, 130%. Also, the growth was 97.1% in the assay with U251 CNS; 106% in the assay with PC-3 prostate; 111% in the assay with SK-MEL-5 melanoma; 105% with UACC-62 melanoma; 91.4% in the assay on LOX IMVI melanoma; 98.1% in the assay with SK-MEL-2 melanoma.

For the compound `Cc1cc(C)c(CCc2cc(C)c(C)cc2C)cc1C`, the growth in the assay on K-562 leukemia is 94.8%; in the assay on MDA-MB-231 breast, 104%; in the assay with RXF 393 renal, 117%; in the assay with SF-268 CNS, 103%; in the assay on SF-295 CNS, 108%; with SF-539 CNS, 105%. Further, the growth was 101% in the assay with UACC-257 melanoma; 111% in the assay with M14 melanoma; 117% in the assay on HCT-15 colon; 100% in the assay with HT29 colon; 98.3% in the assay with SNB-75 CNS; 105% with SNB-19 CNS. For the same compound, the growth is 93.9% in the assay with U251 CNS; 106% in the assay on PC-3 prostate; 103% in the assay on SK-MEL-5 melanoma; 101% in the assay on UACC-62 melanoma; 91.7% in the assay with LOX IMVI melanoma; 108% in the assay with SK-MEL-28 melanoma. For the same compound, in the assay on SK-MEL-2 melanoma, the growth was 109%.

Regarding `NC1(C(=O)O)CSSC1`, the growth in the assay on K-562 leukemia is 43.3%; with MDA-MB-231 breast, 124%; in the assay on RXF 393 renal, 74%; with SF-268 CNS it was 101%; in the assay with SF-295 CNS, 33.6%; in the assay on SF-539 CNS, 97%. Besides, the growth in the assay with UACC-257 melanoma is 48.5%; in the assay with M14 melanoma it was 9.39% (active); with HCT-15 colon, 66.3%; in the assay with HT29 colon, 90.7%; in the assay with SNB-75 CNS it was 40.8%; with SNB-19 CNS it was 36.4%. For the same compound, the growth is 15.1% with U251 CNS; 79.1% with PC-3 prostate; 69.9% in the assay with SK-MEL-5 melanoma; 97.4% in the assay with UACC-62 melanoma; 32.2% in the assay on LOX IMVI melanoma; 34.8% with SK-MEL-28 melanoma. Further, the growth in the assay with SK-MEL-2 melanoma was 111%.

For the compound `COc1ccc2c(c1)C(=O)c1c-2c(=O)n(CCCN(C)C)c2cc(OC)c(OC)cc12`, the growth was 64.5% with K-562 leukemia; 103% in the assay on MDA-MB-231 breast; 89.4% in the assay with RXF 393 renal; 46.9% in the assay with SF-268 CNS; 20.7% with SF-295 CNS; 55% with SF-539 CNS. Further, the growth in the assay with UACC-257 melanoma was 100%; with M14 melanoma, 48.4%; with HCT-15 colon, 82.2%; with HT29 colon, 60.6%; with SNB-75 CNS it was 48.9%; in the assay on SNB-19 CNS, 59.2%. Further, the growth is 43.8% in the assay with U251 CNS; 72.2% in the assay with PC-3 prostate; 86.8% with SK-MEL-5 melanoma; 77% in the assay with UACC-62 melanoma; 17.3% in the assay with LOX IMVI melanoma; 69% with SK-MEL-2 melanoma.

On to `CCN(CC)CCOc1nc2cc(OC)c(OC)cc2c2c1-c1ccc(OC)cc1C2=O`, for which the growth was 69.6% with K-562 leukemia; 92.4% in the assay with MDA-MB-231 breast; 86.2% in the assay with RXF 393 renal; 44.3% with SF-268 CNS; 29.6% with SF-295 CNS; 81.9% with SF-539 CNS. Also, the growth in the assay with UACC-257 melanoma was 101%; in the assay with M14 melanoma, 85.9%; in the assay with HCT-15 colon it was 81.4%; in the assay on HT29 colon, 40.4%; in the assay with SNB-75 CNS, 56.5%; in the assay on SNB-19 CNS, 73.4%. The growth in the assay with U251 CNS was 60%; in the assay with PC-3 prostate, 81.8%; in the assay on SK-MEL-5 melanoma, 91%; in the assay with UACC-62 melanoma, 78.9%; in the assay on LOX IMVI melanoma, 30.4%; in the assay on SK-MEL-28 melanoma, 112%. Besides, the growth with SK-MEL-2 melanoma is 74.2%.

On to `COc1cc(C)ccc1C(=O)c1ccc(C)cc1OC`, for which the growth in the assay with K-562 leukemia is 10%; in the assay on MDA-MB-231 breast it was 41.2%; in the assay on RXF 393 renal, -10.5% (active); in the assay on SF-268 CNS it was 43.5%; with SF-295 CNS, -39.1% (active); in the assay with SF-539 CNS, 3.62% (active). Also, the growth with UACC-257 melanoma was 60.3%; in the assay with M14 melanoma, 12.4%; with HCT-15 colon it was 36.3%; with HT29 colon, 2.74% (active); in the assay with SNB-75 CNS, 8.51% (active); with SNB-19 CNS, 43.4%. Also, the growth in the assay on U251 CNS was 18.3%; in the assay with PC-3 prostate, 17.6%; with SK-MEL-5 melanoma it was 25.9%; in the assay with UACC-62 melanoma, 42.3%; in the assay on LOX IMVI melanoma it was 31.5%; in the assay on SK-MEL-2 melanoma, 17.2%.

Turning to `Nc1nccc(Nc2ccccc2)n1`, the growth was 102% in the assay with K-562 leukemia; 118% with MDA-MB-231 breast; 112% with RXF 393 renal; 109% with SF-268 CNS; 104% in the assay on SF-295 CNS; 93.5% in the assay with SF-539 CNS. Also, the growth with UACC-257 melanoma was 95.8%; with M14 melanoma, 108%; in the assay on HCT-15 colon, 110%; in the assay on HT29 colon, 121%; in the assay with SNB-75 CNS, 90.9%; with SNB-19 CNS, 116%. Further, the growth is 104% in the assay with U251 CNS; 102% with PC-3 prostate; 107% with SK-MEL-5 melanoma; 105% with UACC-62 melanoma; 109% with LOX IMVI melanoma; 116% with SK-MEL-28 melanoma. For the same compound, the growth with SK-MEL-2 melanoma was 117%.

As to `CCN(CC)CCN1CC(=O)Nc2cc(Cl)ccc21`, the growth in the assay with K-562 leukemia is 120%; with MDA-MB-231 breast it was 116%; in the assay on RXF 393 renal it was 122%; in the assay on SF-268 CNS, 108%; with SF-295 CNS, 103%; in the assay with SF-539 CNS, 105%. Moreover, the growth with UACC-257 melanoma is 102%; in the assay with M14 melanoma, 93.9%; in the assay on HCT-15 colon, 107%; in the assay on HT29 colon, 112%; with SNB-75 CNS, 92.1%; with SNB-19 CNS it was 104%. In addition, the growth is 99.7% with U251 CNS; 90.8% with PC-3 prostate; 98.6% in the assay on SK-MEL-5 melanoma; 94.4% in the assay with UACC-62 melanoma; 102% in the assay on LOX IMVI melanoma; 115% in the assay with SK-MEL-28 melanoma. Besides, the growth in the assay on SK-MEL-2 melanoma is 104%.
